Measurements: PubChem BioAssay (NCI)
This is part of a sample that, as a whole, favours compounds with a hit. Of some 83,000 tested, about 20% had one in any assay.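 In brief: 96-well plates, 48 h treatment, single concentration, percent growth endpoint.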 Active and inactive are the calls of the source. How the source made its calls: active means growth percent below 10; inactive means the rest.

Each molecule was assayed on HL-60(TB) leukemia (assay: NCI-60 one-dose screen, 48 h (100 = growth as untreated, 0 = no growth, -100 = all killed)). Conditions: 10 µM unless noted.

| SMILES | growth |
| --- | --- |
| Cc1nc2c(nnn2-c2ccccc2)c2nc(-c3ccc(Cl)cc3)oc(=O)c12 | 98.8% (inactive) |
| O=C1CCCC1[n+]1ccccc1 (configuration not stated) | 88.1% (inactive) |
| Cn1c2c(cc(S(=O)(=O)c3ccccc3)c1=O)CCc1c-2cnn1-c1cccc(Cl)c1 | 107% (inactive) |
| O=C(OCc1nc2nc(Cl)nc(N3CCOCC3)c2[nH]1)n1ccnc1 | -30.1% (active) |
| CC/C=C\C[C@@H]1C/C=C2/C(=O)C=C[C@H]2C/C=C\CCCC(=O)O1 | -26% (active) |
| CC(C)c1ncc([N+](=O)[O-])n1C | 118% (inactive) |
| COC(=O)[C@@]1(C)CC[C@]2(C)CC[C@]3(C)C4=CC=C5C(=CC(=O)C(O)=C5C)[C@]4(C)[C@@H](O)C[C@@]3(C)[C@@H]2C1 | 49.6% (inactive) |
| O=C(CN1C(=O)S/C(=C\C(Cl)=C\c2ccccc2)C1=O)NCCCn1ccnc1 | -4.78% (active) |
| Cc1nc2sccn2c1-c1csc(Nc2cccc(Cl)c2C)n1 | 36.4% (inactive) |
| COc1ccc(/C=C/C(=O)Nc2ccc(-c3nc4ccc(OC)cc4s3)cc2)cc1 | 99.3% (inactive) |
| CC1=C([Se]CC(OC(=O)CC[Se]c2ccccc2)C(=O)NC(C)(C)C)C(=O)c2ccccc2C1=O (configuration not stated) | -43.2% (active) |
| COc1ccc(/C=N/C2=NNC(C)(c3ccccc3O)N2C(Cc2c[nH]c3ccccc23)C(=O)O)cc1 (configuration not stated) | -21.9% (active) |
| COc1cnc2c(c1)C(=O)c1c-2n(CCCNC(C)C)c(=O)c2cc(F)ccc12 | -38.7% (active) |
| COC(=O)CCC/C=C\C[C@H]1C=CC(=O)/C1=C/C[C@@H](O)CCc1cccc(C(F)(F)F)c1 | -18.2% (active) |
| COC(=O)c1ccc2oc(NC(=O)c3ccc(N4CCOCC4)c([N+](=O)[O-])c3)nc2c1 | 96.7% (inactive) |
| Cc1nc(-c2ccccc2)sc1CC#N | 93.9% (inactive) |
| CC(=O)Nc1ccc2c(c1)C(=O)c1cccc(C(=O)O)c1-2 | 97.2% (inactive) |
| C[C@@H]1C[C@@H]([C@@H](CC2CC(=O)NC(=O)C2)OC(=O)CC(=O)c2ccccc2)C(=O)[C@@H](C)C1 | 13% (inactive) |
| Nc1ccc(-c2nc3ccc4[nH]ncc4c3c3c2CCCC3)cc1F | 8.91% (active) |
| COc1ccc(-c2cc(C(=O)N=Nc3c(O)[nH]c4ccc(Br)cc34)no2)cc1 | 95.1% (inactive) |
| COC(=O)c1c2c(c(C)[n+]([O-])c1C)C(=O)C=C(NCc1cccc(OC)c1)C2=O | -37.3% (active) |
| O=C1NCC(=O)N(Cc2ccco2)[C@H]1Cc1ccccc1 | 102% (inactive) |
| COc1ccc(/C(=N\O)c2cc(C)c(OC)c(C)c2)cc1O | -18.3% (active) |
| C=C(C)[C@@H]1CC[C@]2(C)[C@H](CC=C3[C@@H]4CC(C)(C)CC[C@]4(CO)CC[C@]32C)[C@@]1(C)CCCN | -68.9% (active) |
| O=C1Nc2ccc(Cl)cc2/C1=C/c1cccs1 | 98% (inactive) |
| CO[C@H]1CC(=O)n2c3ccccc3c3c4c(c5c6ccccc6n1c5c32)C(=O)NC4=O | 96.9% (inactive) |
| COc1ccc(Nc2ncccc2C(=O)NCc2cn(Cc3cc(OC)cc(OC)c3)nn2)cc1 | 91.6% (inactive) |
